# Assay results as given in PubChem BioAssay AID1159580 (chemical genetic matrix, 2015).
# The campaign covered roughly 5,500 compounds. About 2,000 (36%) were called active. Not shown: some 18% with an inconclusive outcome. The list shows a part of the results. A number with no mark means an inactive call. No stated cut-off is given here; in the data, active means normalized growth mostly below about 0.91 (no sharp cut-off); inconclusive means no clear call, values can overlap the other calls; inactive means mostly above about 0.92.
# Test: chemical genetic growth profiling, strain panel (AID 1159580);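 further: tested at 20 µM; growth read once vehicle control cultures reached saturation at 30 °C; 1 = growth at the plate median or of vehicle wells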
# Conditions: growth OD
# [1] = S. cerevisiae deletion strains, locus YAL013W, strain DEP1, stronger effect = lower value
# [2] = S. cerevisiae deletion strains, locus YBR229C, strain ROT2, stronger effect = lower value
# [3] = S. cerevisiae deletion strains, locus YCL061C, strain MRC1, stronger effect = lower value
# [4] = S. cerevisiae deletion strains, locus YDL101C, strain DUN1, stronger effect = lower value
# [5] = S. cerevisiae deletion strains, locus YDR150W, strain NUM1, stronger effect = lower value
# [6] = S. cerevisiae deletion strains, locus YEL061C, strain CIN8, stronger effect = lower value
# [7] = S. cerevisiae deletion strains, locus YGR078C, strain PAC10, stronger effect = lower value
# [8] = S. cerevisiae deletion strains, locus YGR229C, strain SMI1, stronger effect = lower value
# [9] = S. cerevisiae deletion strains, locus YHR030C, strain SLT2, stronger effect = lower value
# [10] = S. cerevisiae deletion strains, locus YHR087W, strain rtc3, stronger effect = lower value
# [11] = S. cerevisiae deletion strains, locus YJR043C, strain POL32, stronger effect = lower value
# [12] = S. cerevisiae deletion strains, locus YJR075W, strain HOC1, stronger effect = lower value
# [13] = S. cerevisiae deletion strains, locus YKL190W, strain CNB1, stronger effect = lower value
# [14] = S. cerevisiae deletion strains, locus YLR039C, strain RIC1, stronger effect = lower value
# [15] = S. cerevisiae deletion strains, locus YLR058C, strain SHM2 (second series), stronger effect = lower value
# [16] = S. cerevisiae deletion strains, locus YLR085C, strain ARP6, stronger effect = lower value
# [17] = S. cerevisiae deletion strains, locus YLR262C, strain YPT6, stronger effect = lower value
# [18] = S. cerevisiae deletion strains, locus YML094W, strain GIM5, stronger effect = lower value
# [19] = S. cerevisiae deletion strains, locus YMR219W, strain ESC1, stronger effect = lower value
# [20] = S. cerevisiae deletion strains, locus YMR263W, strain SAP30, stronger effect = lower value
# [21] = S. cerevisiae deletion strains, locus YNL153C, strain GIM3, stronger effect = lower value
# [22] = S. cerevisiae deletion strains, locus YNL298W, strain CLA4 (second series), stronger effect = lower value
# [23] = S. cerevisiae deletion strains, locus YNL322C, strain KRE1, stronger effect = lower value
# [24] = S. cerevisiae deletion strains, locus YNR030W, strain Alg12, stronger effect = lower value
# [25] = S. cerevisiae deletion strains, locus YOL006C, strain TOP1, stronger effect = lower value
# [26] = S. cerevisiae deletion strains, locus YPL055C, strain LGE1, stronger effect = lower value
# [27] = S. cerevisiae deletion strains, locus YPL241C, strain CIN2, stronger effect = lower value
# [28] = S. cerevisiae deletion strains, locus YPR135W, strain CTF4, stronger effect = lower value
# [29] = S. cerevisiae strains, strain wild type, stronger effect = lower value
# [30] = S. cerevisiae deletion strains, locus YJL187C, strain SWE1, stronger effect = lower value
# [31] = S. cerevisiae deletion strains, locus YNL128W, strain TEP1, stronger effect = lower value
# [32] = S. cerevisiae deletion strains, locus YDL134C, strain PPH21, stronger effect = lower value
smiles,measurement,setting,value
O=C(Cc1ccccc1)NC1CCN(S(=O)(=O)c2ccc(Cl)cc2)CC1,normalized growth,[1],1.01
same,normalized growth,[2],1
same,normalized growth,[3],0.992
same,normalized growth,[4],1.01
same,normalized growth,[5],0.996
same,normalized growth,[6],1.01
same,normalized growth,[7],0.98
same,normalized growth,[8],0.992
same,normalized growth,[9],0.973
same,normalized growth,[10],1
same,normalized growth,[11],0.985
same,normalized growth,[12],0.962
same,normalized growth,[13],0.994
same,normalized growth,[14],1
same,normalized growth,[15],0.993
same,normalized growth,[16],1.01
same,normalized growth,[17],1.01
same,normalized growth,[18],1
same,normalized growth,[19],0.999
same,normalized growth,[20],0.992
same,normalized growth,[21],0.982
same,normalized growth,[22],1.03
same,normalized growth,[23],0.998
same,normalized growth,[24],1
same,normalized growth,[25],1.02
same,normalized growth,[26],0.986
same,normalized growth,[27],1.03
same,normalized growth,[28],0.971
same,normalized growth,[29],1.01
O=S(=O)(c1ccc(Cl)cc1)N1CCN(Cc2ccccc2)CC1,normalized growth,[1],1.01
same,normalized growth,[2],0.99
same,normalized growth,[3],1.01
same,normalized growth,[4],0.985
same,normalized growth,[5],0.986
same,normalized growth,[6],0.958
same,normalized growth,[7],0.992
same,normalized growth,[9],0.856
same,normalized growth,[10],0.978
same,normalized growth,[11],1.01
same,normalized growth,[12],0.982
same,normalized growth,[14],0.846
same,normalized growth,[15],1
same,normalized growth,[16],0.985
same,normalized growth,[17],0.809 (active)
same,normalized growth,[18],0.967
same,normalized growth,[19],0.994
same,normalized growth,[20],1.02
same,normalized growth,[21],1
same,normalized growth,[22],0.956
same,normalized growth,[23],0.998
same,normalized growth,[24],0.987
same,normalized growth,[26],0.972
same,normalized growth,[27],0.978
same,normalized growth,[28],0.923
same,normalized growth,[29],0.987
CC(=O)Nc1ccc(S(=O)(=O)NCCCN2CCN(Cc3ccccc3)CC2)cc1Cl,normalized growth,[1],0.993
same,normalized growth,[2],1.01
same,normalized growth,[3],0.999
same,normalized growth,[4],0.952
same,normalized growth,[5],0.924
same,normalized growth,[6],1.04
same,normalized growth,[7],0.983
same,normalized growth,[9],1.03
same,normalized growth,[10],1.02
same,normalized growth,[30],1.01
same,normalized growth,[11],0.992
same,normalized growth,[12],1.01
same,normalized growth,[13],0.993
same,normalized growth,[14],0.992
same,normalized growth,[15],1.01
same,normalized growth,[16],1.02
same,normalized growth,[17],1
same,normalized growth,[18],1.01
same,normalized growth,[19],0.996
same,normalized growth,[20],0.944
same,normalized growth,[31],0.986
same,normalized growth,[21],0.994
same,normalized growth,[22],0.969
same,normalized growth,[23],0.999
same,normalized growth,[24],0.99
same,normalized growth,[25],1.02
same,normalized growth,[26],0.915
same,normalized growth,[27],1
same,normalized growth,[28],0.926
Cc1ccc(S(=O)(=O)N2CCCCCC2)cc1,normalized growth,[1],0.98
same,normalized growth,[2],0.997
same,normalized growth,[3],0.997
same,normalized growth,[4],0.985
same,normalized growth,[32],0.999
same,normalized growth,[5],0.976
same,normalized growth,[6],1.01
same,normalized growth,[7],0.985
same,normalized growth,[8],0.988
same,normalized growth,[9],0.896
same,normalized growth,[10],1.03
same,normalized growth,[11],0.999
same,normalized growth,[12],0.998
same,normalized growth,[14],0.881
same,normalized growth,[15],0.998
same,normalized growth,[16],0.921
same,normalized growth,[17],0.928
same,normalized growth,[18],1.02
same,normalized growth,[19],0.983
same,normalized growth,[20],1
same,normalized growth,[21],0.987
same,normalized growth,[22],0.983
same,normalized growth,[23],0.972
same,normalized growth,[24],0.983
same,normalized growth,[25],0.961
same,normalized growth,[26],1.04
same,normalized growth,[27],0.984
same,normalized growth,[28],0.843
same,normalized growth,[29],1
Cc1ccc(S(=O)(=O)N2CCC(C(c3ccccc3)c3ccccc3)CC2)cc1,normalized growth,[1],0.998
same,normalized growth,[2],0.989
same,normalized growth,[3],0.963
same,normalized growth,[4],0.975
same,normalized growth,[5],0.948
same,normalized growth,[6],0.994
same,normalized growth,[7],0.972
same,normalized growth,[9],0.971
same,normalized growth,[10],1.05
same,normalized growth,[11],1
same,normalized growth,[12],1
same,normalized growth,[14],0.97
same,normalized growth,[15],1.01
same,normalized growth,[16],0.989
same,normalized growth,[17],0.989
same,normalized growth,[18],1
same,normalized growth,[19],0.993
same,normalized growth,[20],0.994
same,normalized growth,"S. cerevisiae deletion strains, locus YMR307W, strain GAS1, stronger effect = lower value",1.24
same,normalized growth,[31],0.969
same,normalized growth,[21],0.988
same,normalized growth,[22],0.971
same,normalized growth,[23],0.999
same,normalized growth,[24],1.01
same,normalized growth,[26],1.06
same,normalized growth,[27],0.986
same,normalized growth,[28],0.986
same,normalized growth,[29],0.974
Cc1ccc(S(=O)(=O)N2CCN(CCOc3ccccc3)CC2)cc1,normalized growth,[1],1
same,normalized growth,[2],0.994
same,normalized growth,[3],0.982
same,normalized growth,[4],0.992
same,normalized growth,[32],1
same,normalized growth,[5],0.961
same,normalized growth,[6],0.972
same,normalized growth,[7],0.993
same,normalized growth,[8],0.99
same,normalized growth,[9],0.896
same,normalized growth,[10],0.995
same,normalized growth,[30],0.995
same,normalized growth,[11],1
same,normalized growth,[12],0.984
same,normalized growth,[14],0.828
same,normalized growth,[15],0.987
same,normalized growth,[16],0.966
same,normalized growth,[17],0.701 (active)
same,normalized growth,[18],0.944
same,normalized growth,[19],0.985
same,normalized growth,[31],0.997
same,normalized growth,[21],0.989
same,normalized growth,[22],0.96
same,normalized growth,[23],0.997
same,normalized growth,[24],0.967
same,normalized growth,[26],0.953
same,normalized growth,[27],0.982
same,normalized growth,[28],0.99
